According to the supplement of paper PMC12494721:
Where a name gives a salt, the structure may show the parent alone.

Columns and labels:
Conditions in all cases: incubation time: 27 h, anaerobic, 37 °C;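 for the amine columns active = adjusted P below 0.05 in both replicates with a change the same way and a mean fold change under 0.8 or over 1.25; inactive = the rest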
[1] = test system: Clostridium sporogenes DSM 1664; assay: growth (OD595) fold change vs plate DMSO controls (fold change (ratio)); higher = more growth
In short: (§1)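 Anaerobic 27 h, 37 °C mGAM 96-well cultures were shaken, then read for absorbance at 595 nm. Values were blank-subtracted and corrected for compound background using 20 µM compound solutions in water. A calibration factor of 5 converted them to OD. Growth is the fold change versus the median of plate DMSO controls. Fold changes above 1.5 were set to NA, and values are the mean of 2 biological replicates.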

Escherichia coli IAI1 [2] = assay: as above
In short: as §1

[3] = test system: Klebsiella aerogenes DSM 30053; assay: as above
In short: as §1

[4] = test system: Ruminococcus gnavus DSM 108212; assay: as above
In short: as §1

[5] = test system: Klebsiella aerogenes DSM 30053; assay: fold change of Histamine concentration vs plate DMSO controls (fold change (ratio)); higher = more amine produced, active = hit call of the paper (significant change in both replicates, either direction)
In short: (§2)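 Amine values are fold changes relative to DMSO-only wells on the same plate. They derive from 27 h, 37 °C anaerobic mGAM cultures of four gut bacterial strains in 80 µL wells, dosed at 20 µM final, or 50 µM final for sweeteners. Extraction of the whole culture, LC–triple-quadrupole MS in dynamic MRM mode, external calibration curves and within-batch drift correction were used, with 2 biological replicates averaged.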

[6] = test system: Clostridium sporogenes DSM 1664; assay: fold change of Tryptamine concentration vs plate DMSO controls (fold change (ratio)); higher = more amine produced, active = hit call of the paper (significant change in both replicates, either direction)
In short: as §2

[7] = test system: Ruminococcus gnavus DSM 108212; assay: as above
In short: as §2

Escherichia coli IAI1 [8] = assay: fold change of Putrescine concentration vs plate DMSO controls (fold change (ratio)); higher = more amine produced, active = hit call of the paper (significant change in both replicates, either direction)
In short: as §2

[9] = test system: Klebsiella aerogenes DSM 30053; assay: as above
In short: as §2

Escherichia coli IAI1 [10] = assay: fold change of Cadaverine concentration vs plate DMSO controls (fold change (ratio)); higher = more amine produced, active = hit call of the paper (significant change in both replicates, either direction)
In short: as §2

[11] = test system: Klebsiella aerogenes DSM 30053; assay: as above
In short: as §2

[12] = test system: Ruminococcus gnavus DSM 108212; assay: fold change of 2-Phenylethylamine concentration vs plate DMSO controls (fold change (ratio)); higher = more amine produced, active = hit call of the paper (significant change in both replicates, either direction)
In short: as §2

Row | SMILES | growth [1] | growth (Escherichia coli IAI1 [2]) | growth [3] | growth [4] | fold change of Histamine concentration [5] | fold change of Tryptamine concentration [6] | fold change of Tryptamine concentration [7] | fold change of Putrescine concentration (Escherichia coli IAI1 [8]) | fold change of Putrescine concentration [9] | fold change of Cadaverine concentration (Escherichia coli IAI1 [10]) | fold change of Cadaverine concentration [11] | fold change of 2-Phenylethylamine concentration [12]
1 | C[C@]12CCC3=C4CCC(=O)C=C4CC[C@H]3[C@@H]1CC[C@@]2(O)CC#N [Dienogest] (20 µM) | 0.815 | 0.536 | 0.616 | 0.67 | 0.945 (inactive) | 1.01 (inactive) | 1.04 (inactive) | 0.979 (inactive) | 1 (inactive) | 0.993 (inactive) | 1 (inactive) | 1.02 (inactive)
2 | CCC1=C(C)CN(C(=O)NCCc2ccc(S(=O)(=O)NC(=O)N[C@H]3CC[C@H](C)CC3)cc2)C1=O [Glimepiride] (20 µM) | 1.02 | 1.03 | 1.02 | 0.969 | 0.985 (inactive) | 0.934 (inactive) | 0.995 (inactive) | 0.976 (inactive) | 0.997 (inactive) | 1.04 (inactive) | 0.993 (inactive) | 1.02 (inactive)
3 | CCCCCN(C)CCC(O)(P(=O)(O)O)P(=O)(O)O [Ibandronate sodium] (20 µM) | 1.07 | 0.989 | 0.973 | 0.926 | 1.04 (inactive) | 1.05 (inactive) | 0.934 (inactive) | 1 (inactive) | 1.01 (inactive) | 1.03 (inactive) | 0.994 (inactive) | 0.958 (inactive)
4 | CO/N=C(\C(=O)N[C@@H]1C(=O)N2C(C(=O)[O-])=C(C[n+]3cccc4c3CCC4)CS[C@H]12)c1csc(N)n1 [Cefpirome sulfate] (20 µM) | 0.00168 | 0.00447 | 0.0713 | 0.108 | 0.122 (active) | 0.0112 (active) | 0.0828 (active) | 0.213 (active) | 0.347 (active) | 0.645 (inactive) | 1.09 (inactive) | 0.0627 (active)
5 | c1ccc([C@H]2CN3CCSC3=N2)cc1 [Levamisole hydrochloride] (20 µM) | 1 | 0.988 | 0.966 | 1 | 1.07 (inactive) | 0.986 (inactive) | 0.908 (inactive) | 0.967 (inactive) | 1.02 (inactive) | 1.01 (inactive) | 0.994 (inactive) | 0.961 (inactive)
6 | CC(C)[N+](C)(CCOC(=O)C1c2ccccc2Oc2ccccc21)C(C)C [Propantheline bromide] (20 µM) | 1.03 | 0.986 | 1 | 0.994 | 1 (inactive) | 0.971 (inactive) | 0.96 (inactive) | 1.02 (inactive) | 0.992 (inactive) | 1.01 (inactive) | 0.996 (inactive) | 0.963 (inactive)
7 | CC(=O)Oc1cc(C(C)C)c(OCCN(C)C)cc1C [Moxisylyte hydrochoride] (20 µM) | 1.11 | 1.04 | 1.03 | 1.22 | 0.989 (inactive) | 0.957 (inactive) | 1.04 (inactive) | 0.997 (inactive) | 1.03 (inactive) | 0.986 (inactive) | 1 (inactive) | 0.982 (inactive)
8 | C[C@]12C=CC(=O)C=C1CC[C@H]1[C@@H]3C[C@@H](O)[C@](O)(C(=O)CO)[C@@]3(C)C[C@H](O)[C@@]12F [Triamcinolone] (20 µM) | 1.01 | 0.986 | 1.02 | 0.944 | 0.954 (inactive) | 0.918 (inactive) | 1.02 (inactive) | 0.976 (inactive) | 1.02 (inactive) | 0.994 (inactive) | 0.992 (inactive) | 1.07 (inactive)
9 | Nc1ccc(S(=O)(=O)c2ccc(N)cc2)cc1 [Dapsone] (20 µM) | 1.06 | 1.02 | 0.979 | 1.2 | 0.967 (inactive) | 1.03 (inactive) | 0.982 (inactive) | 1.04 (inactive) | 0.981 (inactive) | 1.02 (inactive) | 1 (inactive) | 1.04 (inactive)
10 | CC1(C)S[C@@H]2[C@H](NC(=O)[C@H](C(=O)O)c3ccsc3)C(=O)N2[C@H]1C(=O)O [Ticarcillin sodium] (20 µM) | 0 | 1.22 | 1.02 | 0 | 1.04 (inactive) | 0.0277 (active) | 0.0454 (active) | 1.21 (inactive) | 1.02 (inactive) | 1.44 (active) | 0.996 (inactive) | 0.0536 (active)
11 | CCCNC(C)C(=O)Nc1c(C)csc1C(=O)OC (stereo not drawn) [Articaine hydrochloride] (20 µM) | 0.923 | 1.08 | 1.03 | 1.12 | 0.917 (inactive) | 1.06 (inactive) | 1.06 (inactive) | 0.985 (inactive) | 0.992 (inactive) | 0.966 (inactive) | 1.01 (inactive) | 1.09 (inactive)
12 | CC(C)NCC(O)c1ccc(NS(C)(=O)=O)cc1 (stereo not drawn) [Sotalol hydrochloride] (20 µM) | 0.907 | 0.97 | 1.2 | 1.01 | 0.907 (inactive) | 1.03 (inactive) | 1.18 (inactive) | 0.935 (inactive) | 1.06 (inactive) | 1.08 (inactive) | 1.12 (inactive) | 1.36 (inactive)
13 | CC(C)NC(=N)NC(=N)Nc1ccc(Cl)cc1 [Proguanil hydrochloride] (20 µM) | 0.986 | 0.955 | 0.964 | 0.969 | 1.06 (inactive) | 1.04 (inactive) | 1.03 (inactive) | 1.09 (inactive) | 0.997 (inactive) | 0.868 (inactive) | 0.979 (inactive) | 1.02 (inactive)
14 | CCOc1ccc2c(c1)C(C)=CC(C)(C)N2 [Ethoxyquin] (20 µM) | 0.801 | 1 | 1.01 | 1.22 | 1.07 (inactive) | 1.06 (inactive) | 0.854 (inactive) | 1 (inactive) | 1.01 (inactive) | 0.994 (inactive) | 0.986 (inactive) | 0.807 (inactive)
15 | CC[C@H](C)[C@H](N)C1=N[C@H](C(=O)N[C@@H](CC(C)C)C(=O)N[C@H](CCC(=O)O)C(=O)N[C@H](C(=O)N[C@H]2CCCCNC(=O)[C@H](CC(N)=O)NC(=O)[C@@H](CC(=O)O)NC(=O)[C@H](Cc3cnc[nH]3)NC(=O)[C@@H](Cc3ccccc3)NC(=O)[C@H]([C@@H](C)CC)NC(=O)[C@@H](CCCN)NC2=O)[C@@H](C)CC)CS1 [Bacitracin] (20 µM) | 1 | 1.05 | 1.02 | 0.0384 | 0.999 (inactive) | 1.02 (inactive) | 0.0521 (active) | 1.18 (inactive) | 1.01 (inactive) | 1.01 (inactive) | 1 (inactive) | 0.0535 (active)
16 | CCn1cc(C(=O)O)c(=O)c2cc(F)c(N3CCNCC3)cc21 [Norfloxacin] (20 µM) | 0.0353 | 0.0339 | 0.239 | 0.814 | 0.0898 (active) | 0.0308 (active) | 0.863 (inactive) | 0.612 (active) | 0.792 (active) | 0.161 (active) | 0.963 (inactive) | 0.892 (inactive)
17 | CO[C@@]1(NC(=O)C(C(=O)O)c2ccc(O)cc2)C(=O)N2C(C(=O)O)=C(CSc3nnnn3C)CO[C@@H]21 (stereo partly drawn) [Moxalactam disodium salt] (20 µM) | 0 | 0.0889 | 1.02 | 0.0817 | 0.893 (inactive) | 0.0273 (active) | 0.06 (active) | 1.5 (inactive) | 1.02 (inactive) | 2 (active) | 1.02 (inactive) | 0.0586 (active)
18 | Nc1nc(Cl)nc2c1ncn2[C@H]1C[C@H](O)[C@@H](CO)O1 [Cladribine] (20 µM) | 0.964 | 0.974 | 1.06 | 0.893 | 0.841 (inactive) | 1.06 (inactive) | 0.925 (inactive) | 0.684 (inactive) | 0.984 (inactive) | 0.934 (inactive) | 1.02 (inactive) | 0.957 (inactive)
19 | Cn1cc([S+](C)[O-])c(=O)c2ccc(F)cc21 (stereo not drawn) [Flosequinan] (20 µM) | 0.995 | 1 | 1.01 | 1.06 | 1.03 (inactive) | 0.946 (inactive) | 0.958 (inactive) | 0.994 (inactive) | 1.02 (inactive) | 1.04 (inactive) | 0.999 (inactive) | 0.938 (inactive)
20 | Cn1ccnc1S [Methimazole] (20 µM) | 1.17 | 1.11 | 0.998 | 1.13 | 1.04 (inactive) | 0.989 (inactive) | 0.998 (inactive) | 1.17 (inactive) | 1 (inactive) | 0.976 (inactive) | 0.984 (inactive) | 0.993 (inactive)
21 | COc1ccccc1N1CCN(CCCCNC(=O)c2ccc3ccccc3c2)CC1 (20 µM) | 0.826 | 0.976 | 0.969 | 0.893 | 0.972 (inactive) | 1.13 (inactive) | 1.08 (inactive) | 1.04 (inactive) | 0.962 (inactive) | 0.795 (inactive) | 1.02 (inactive) | 1.3 (inactive)
22 | CC1=C(C(=O)O)N2C(=O)[C@@H](NC(=O)[C@H](N)C3=CCC=CC3)[C@H]2SC1 [Cephradine monohydrate] (20 µM) | 1.11 | 1.04 | 1.02 | 1.07 | 0.968 (inactive) | 1.04 (inactive) | 1 (inactive) | 1.05 (inactive) | 1 (inactive) | 0.921 (inactive) | 0.988 (inactive) | 0.994 (inactive)
23 | CC(=O)Nc1cccc(O)c1 [Metacetamol] (20 µM) | 0.961 | 1.03 | 1.01 | 0.966 | 1.01 (inactive) | 0.941 (inactive) | 0.999 (inactive) | 1.02 (inactive) | 0.992 (inactive) | 1 (inactive) | 0.988 (inactive) | 0.962 (inactive)
24 | COCC(=O)O[C@]1(CCN(C)CCCc2nc3ccccc3[nH]2)CCc2cc(F)ccc2[C@@H]1C(C)C [Mibefradil hydrochloride] (20 µM) | 1.05 | 0.996 | 1 | 0.967 | 0.954 (inactive) | 0.999 (inactive) | 0.925 (inactive) | 1.02 (inactive) | 1.01 (inactive) | 1.02 (inactive) | 1 (inactive) | 0.908 (inactive)
